According to PubChem BioAssay (NCI):
The panel holds about 79,000 compounds, 15% with a hit somewhere; the sample as a whole holds those more often. Calls of active or inactive are those of the source. No stated cut-off is given here; in the data, active means growth inhibition above about 70%; inactive means the rest.

How the values were obtained:
[1] = NCI Yeast Anticancer Drug Screen. Data for the rad52 strain (AID 147);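 further: 0% = growth of vehicle-treated control cultures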; conditions: S. cerevisiae rad52 mutant growth inhibition, stronger effect = higher value
Summary of the method: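 Genetically altered yeast (DNA damage repair defect) treated with compound; inhibition calculated relative to vehicle.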

[2] = NCI Yeast Anticancer Drug Screen. Data for the wt1 strain (AID 149);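 further: 0% = growth of vehicle-treated wt1 cultures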; conditions: S. cerevisiae wt1 strain (SPY 50644) growth inhibition, stronger effect = higher value
Summary of the method: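 Yeast wt1 strain exposed to compounds; growth inhibition measured relative to vehicle-treated controls.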

[3] = NCI Yeast Anticancer Drug Screen. Data for the rad50EPP+ strain (AID 151);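 further: 0% = growth of vehicle-treated control cultures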; conditions: S. cerevisiae rad50 mutant strain, stronger effect = higher value
Summary of the method: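 Strain rad50EPP+; compound exposure; % growth inhibition vs vehicle.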

[4] = NCI Yeast Anticancer Drug Screen. Data for the rad50 strain (AID 155);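 further: 0% = growth of vehicle-only cultures of the same strain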; conditions: S. cerevisiae rad50 strain growth inhibition, stronger effect = higher value
Summary of the method: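 Yeast carrying a defined DNA repair defect were exposed to test compounds, and growth was compared with vehicle-treated controls to give percent inhibition.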

[5] = NCI Yeast Anticancer Drug Screen. Data for the mec2-1 strain (AID 157); conditions: S. cerevisiae mec2-1 strain, stronger effect = higher value
Summary of the method: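 Cells of the genetically defined mec2-1 yeast strain are incubated with test compound. Inhibition of growth is calculated against vehicle-treated controls.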

[6] = NCI Yeast Anticancer Drug Screen. Data for the rad14 strain (AID 159);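 further: 0% = growth of vehicle-treated control cultures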; conditions: S. cerevisiae rad14 strain growth inhibition, stronger effect = higher value
Summary of the method: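 Yeast cells carrying a defined DNA-repair defect were exposed to compounds, and growth inhibition was calculated relative to vehicle-treated control cultures.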

[7] = NCI Yeast Anticancer Drug Screen. Data for the sgs1 mgt1 strain (AID 161);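 further: 0% = growth of cultures given vehicle only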; conditions: S. cerevisiae sgs1 mgt1 strain, stronger effect = higher value
Summary of the method: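 Read-out: growth inhibition vs vehicle controls. Cells: mutant yeast strain deficient in DNA damage repair.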

[8] = NCI Yeast Anticancer Drug Screen. Data for the CLN2oe strain (AID 163);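 further: 0% = growth of vehicle-only control cultures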; conditions: S. cerevisiae CLN2oe strain, stronger effect = higher value
Summary of the method: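 Strain altered in cell-cycle control, incubated with compound; growth compared to solvent-treated controls.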

[9] = NCI Yeast Anticancer Drug Screen. Data for the cln2 rad14 strain (AID 165);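 further: 0% = growth equal to vehicle treated cultures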; conditions: S. cerevisiae cln2 rad14 strain, stronger effect = higher value
Summary of the method: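 The screen exposed genetically defined yeast (cln2 rad14) to test compounds and scored growth inhibition relative to vehicle-treated controls.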

[10] = NCI Yeast Anticancer Drug Screen. Data for the bub3 strain (AID 167); conditions: S. cerevisiae bub3 mutant strain, stronger effect = higher value
Summary of the method: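 Compounds were applied to a genetically altered yeast strain carrying a cell-cycle control defect. Growth inhibition was scored against vehicle-treated controls.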

[11] = NCI Yeast Anticancer Drug Screen. Data for the wt2 strain (AID 169);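 further: 0% = growth of vehicle-treated yeast cultures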; conditions: S. cerevisiae wt2 strain growth inhibition, stronger effect = higher value
Summary of the method: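 Steps: yeast strain treated with compound; growth recorded; inhibition calculated relative to cultures given vehicle alone.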

[12] = NCI Yeast Anticancer Drug Screen. Data for the mlh1 strain (AID 171);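 further: 0% = growth of vehicle-treated control cultures of the same strain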; conditions: S. cerevisiae mlh1 strain growth inhibition, stronger effect = higher value
Summary of the method: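 Yeast screen: mutant strain plus compound, growth scored against vehicle control wells.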

[13] = NCI Yeast Anticancer Drug Screen. Data for the sgs1 strain (AID 173);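 further: 0% = growth of vehicle-only control cultures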; conditions: S. cerevisiae sgs1 mutant, stronger effect = higher value
Summary of the method: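 Inhibition of yeast growth served as the measure. The mutant strain was treated with each compound, and growth was normalised to cultures receiving vehicle alone.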

[14] = NCI Yeast Anticancer Drug Screen. Data for the mlh1 rad18 strain (AID 175); conditions: S. cerevisiae mlh1 rad18 strain growth inhibition, stronger effect = higher value
Summary of the method: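 Compound-treated yeast growth, normalised to vehicle controls. Strain bears defined DNA repair mutations.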

[15] = NCI Yeast Anticancer Drug Screen. Data for the rad18 strain (AID 177); conditions: S. cerevisiae rad18 mutant growth inhibition, stronger effect = higher value
Summary of the method: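 Inhibition values reflect reduced yeast growth compared with vehicle-treated controls, using a strain engineered with a DNA damage repair defect.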

[16] = NCI Yeast Anticancer Drug Screen. Data for the mgt1 strain (AID 153); conditions: S. cerevisiae mgt1 mutant growth inhibition, stronger effect = higher value
Summary of the method: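 Read-out: yeast growth inhibition vs vehicle control. Strain mgt1, drawn from a panel altered in DNA damage repair or cell cycle control.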

[17] = at 5.0 µM (retest, dose inferred, filed as 0.5)
[18] = at 50.0 µM (retest, dose inferred, filed as 5.0)

Measured: growth inhibition

Cc1c(C(C)C)cc(OCCO)cc1C(C)C
inactive: [1]; at 1.2 µM -3% | [1]; at 3.7 µM -1% | [1]; at 11.0 µM -4% | [1]; at 33.0 µM 4% | [2]; at 1.2 µM -2% | [2]; at 3.7 µM -3% | [2]; at 11.0 µM -3% | [2]; at 33.0 µM -7% | [2]; at 100.0 µM -7% | [3]; at 1.2 µM -1% | [3]; at 3.7 µM -2% | [3]; at 11.0 µM 0% | [3]; at 33.0 µM 6% | [3]; at 100.0 µM 16% | [4]; at 1.2 µM -3% | [4]; at 3.7 µM 2% | [4]; [17] -8% | [4]; at 11.0 µM 2% | [4]; at 33.0 µM 5% | [4]; [18] -20% | [4]; at 50.0 µM 68.7% | [5]; at 1.2 µM -4% | [5]; at 3.7 µM -7% | [5]; [17] -18% | [5]; at 11.0 µM -8% | [5]; at 33.0 µM -10% | [5]; [18] -11% | [5]; at 50.0 µM -29.8% | [5]; at 100.0 µM 15% | [6]; at 1.2 µM -3% | [6]; at 3.7 µM -7% | [6]; at 11.0 µM -2% | [6]; at 33.0 µM -4% | [6]; at 100.0 µM 36% | [7]; [17] 0% | [7]; [18] 10% | [7]; at 50.0 µM 0.35% | [8]; at 1.2 µM -3% | [8]; at 3.7 µM -3% | [8]; at 11.0 µM -4% | [8]; at 33.0 µM 0% | [9]; [17] 40% | [9]; [18] 1% | [10]; at 1.2 µM -3% | [10]; at 3.7 µM -8% | [10]; [17] -16% | [10]; at 11.0 µM -4% | [10]; at 33.0 µM -5% | [10]; [18] -6% | [10]; at 50.0 µM -16.6% | [10]; at 100.0 µM 22% | [11]; at 1.2 µM -4% | [11]; at 3.7 µM -4% | [11]; at 11.0 µM -6% | [11]; at 33.0 µM -10% | [11]; at 100.0 µM 33% | [12]; at 1.2 µM -9% | [12]; at 3.7 µM -4% | [12]; at 11.0 µM -14% | [12]; at 33.0 µM -11% | [12]; at 100.0 µM 26% | [13]; at 1.2 µM -1% | [13]; at 3.7 µM -3% | [13]; at 11.0 µM -1% | [13]; at 33.0 µM -3% | [13]; at 100.0 µM 45% | [14]; [17] -3% | [14]; [18] -18% | [15]; at 1.2 µM -4% | [15]; at 3.7 µM -7% | [15]; at 11.0 µM -5% | [15]; at 33.0 µM -8% | [15]; at 100.0 µM 65%
active: [1]; at 100.0 µM 77% | [4]; at 100.0 µM 73% | [8]; at 100.0 µM 73% | [9]; at 50.0 µM 86.2% | [14]; at 50.0 µM 83%

O=c1c2ccccc2nc(-c2ccccc2)n1O
inactive: [1]; at 1.2 µM 16% | [1]; at 3.7 µM 19% | [1]; at 11.0 µM 62% | [2]; at 1.2 µM 12% | [2]; at 3.7 µM 15% | [2]; at 11.0 µM 63% | [3]; at 1.2 µM 3% | [3]; at 3.7 µM 3% | [3]; at 11.0 µM 16% | [16]; at 1.2 µM 31% | [16]; at 3.7 µM 26% | [4]; at 1.2 µM 36% | [4]; at 3.7 µM 39% | [4]; [17] 45% | [5]; at 1.2 µM 18% | [5]; at 3.7 µM 16% | [5]; [17] 14% | [5]; at 11.0 µM 55% | [7]; [17] 66% | [8]; at 1.2 µM 1% | [8]; at 3.7 µM 9% | [8]; at 11.0 µM 29% | [9]; [17] -11% | [10]; at 1.2 µM 12% | [10]; at 3.7 µM 18% | [10]; [17] 43% | [11]; at 1.2 µM 24% | [11]; at 3.7 µM 55% | [12]; at 1.2 µM 50% | [12]; at 3.7 µM 48% | [13]; at 1.2 µM 32% | [13]; at 3.7 µM 48% | [14]; [17] 55% | [15]; at 1.2 µM 39% | [15]; at 3.7 µM 35%
active: [1]; at 33.0 µM 95% | [1]; at 100.0 µM 97% | [2]; at 33.0 µM 97% | [2]; at 100.0 µM 97% | [3]; at 33.0 µM 82% | [3]; at 100.0 µM 87% | [16]; at 11.0 µM 92% | [16]; at 33.0 µM 98% | [16]; at 100.0 µM 97% | [4]; at 11.0 µM 89% | [4]; at 33.0 µM 97% | [4]; [18] 99% | [4]; at 50.0 µM 99% | [4]; at 100.0 µM 98% | [5]; at 33.0 µM 96% | [5]; [18] 99% | [5]; at 50.0 µM 98.2% | [5]; at 100.0 µM 97% | [7]; [18] 99% | [7]; at 50.0 µM 98.8% | [8]; at 33.0 µM 86% | [8]; at 100.0 µM 88% | [9]; [18] 96% | [9]; at 50.0 µM 97% | [10]; at 11.0 µM 78% | [10]; at 33.0 µM 95% | [10]; [18] 99% | [10]; at 50.0 µM 97.9% | [10]; at 100.0 µM 95% | [11]; at 11.0 µM 96% | [11]; at 33.0 µM 98% | [11]; at 100.0 µM 98% | [12]; at 11.0 µM 95% | [12]; at 33.0 µM 98% | [12]; at 100.0 µM 98% | [13]; at 11.0 µM 93% | [13]; at 33.0 µM 97% | [13]; at 100.0 µM 97% | [14]; [18] 99% | [14]; at 50.0 µM 98.5% | [15]; at 11.0 µM 89% | [15]; at 33.0 µM 97% | [15]; at 100.0 µM 97%
